In PubChem BioAssay AID2435 (The Scripps Research Institute Molecular Screening Center, 2010) one finds activation data, which are given here for 92 molecules.

Hit rate of the full screen: of about 320,000 compounds, about 1,000 (0.31%) were called active. Many of the other results were omitted from the sample, so actives are more common in it than they were. Values without a mark were called inactive.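 How the source made its calls: active means activation above the mean of all tested compounds plus 3 SD, cutoff set per screening run (cut at about 20% in these data); inactive means the rest.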

Chain of Oxytocin receptor (Homo sapiens) (P30559 whole entry, looked up): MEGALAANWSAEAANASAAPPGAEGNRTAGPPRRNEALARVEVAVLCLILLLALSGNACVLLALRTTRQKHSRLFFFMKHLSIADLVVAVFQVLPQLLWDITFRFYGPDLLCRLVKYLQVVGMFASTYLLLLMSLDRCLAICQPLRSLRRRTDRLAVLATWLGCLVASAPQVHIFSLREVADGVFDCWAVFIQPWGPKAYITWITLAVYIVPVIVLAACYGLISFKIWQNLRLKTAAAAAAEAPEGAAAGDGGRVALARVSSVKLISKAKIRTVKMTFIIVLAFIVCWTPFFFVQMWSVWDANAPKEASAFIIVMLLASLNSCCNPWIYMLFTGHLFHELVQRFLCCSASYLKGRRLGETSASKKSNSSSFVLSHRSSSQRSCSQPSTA

This test has as its target Oxytocin receptor (Homo sapiens) (UniProt P30559). Description: human OXTR agonists, primary screen, fluorescence, CHO-OTR cells, Fluo-8 calcium (AID 2435).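 Further: peak over basal fluorescence ratio from a 100 s FLIPR kinetic read.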 The settings on record: Fluo-8 calcium fluorescence, at 3 µM, active compounds read high, normalized: DMSO 0%, oxytocin 100%.
With `COc1ccc(Cn2c(O)c(/C=C3/C=CC=N3)c(=O)[nH]c2=O)cc1`, the activation was -0.07%.

For `COCCCNC(=S)NC(=O)c1ccccc1`, the activation was 0.86%. The value for `Cc1cc(F)ccc1N1CCC(N2CCN(C)C(CCO)C2)CC1` (configuration not stated) was 0.09%; that for `Cc1ccc(C(=O)Cc2nnc(C)s2)cc1` was -0.26%. With `CCC(C(=O)Nc1ccc2c(c1)OCCO2)c1ccccc1` (configuration not stated), the activation is 0.44%. As for `COc1cc(NC(=O)NCC2CCN(Cc3ccc(C)cc3)CC2)cc(OC)c1OC`, the activation is 1.34%.

For `CCN1/C(=C\c2ccc3ccccc3[n+]2CC)Sc2cc(C)ccc21`, the activation is 23.2% (active). The value for `C#CCOCCOCCOCCNc1nc(N2CCN(C(=O)C([C@@H](C)CC)n3cc(C(N)COC(=O)C(F)(F)F)nn3)CC2)nc(N2CCN(C(=O)[C@H](Cc3ccc(O)cc3)n3cc(C(N)[C@H](C)CC)nn3)CC2)n1` (some centres not stated) was 0.32%; that for `O=C(NCc1ccncc1)C(=O)NCC1OCCN1S(=O)(=O)c1ccc(Br)cc1` (configuration not stated) was 0.38%. Turning to `CC1CCCN(CCCNC(=O)CN2C(=O)COc3ccc(S(=O)(=O)N4CCOCC4)cc32)C1` (configuration not stated), the activation was 0.7%. Consider `CNC[C@H](CC1CCCCC1)NC[C@H](NCCC1CCCC1)[C@H](C)O`, for which the activation is 3.53%. Regarding `Cc1onc(-c2ccccc2)c1C(=O)Nc1ccccc1C#N`, the activation is -1.5%. For the molecule `Cc1nc(CC(=O)NNS(=O)(=O)c2ccc(F)c(Cl)c2)cs1`, the activation was -0.41%.

In the case of `O=C(NNC(=S)NC(=O)c1cn(-c2ccccc2)nc1-c1ccccc1)c1ccncc1`, the activation is 21.2% (active).

Turning to `Cc1ccccc1CSc1nnc(-c2ccccc2)c(=O)[nH]1`, the activation was 0.69%.

As for `CC(CO)(CO)NC(=O)c1ccc(=O)[nH]n1`, the activation is 45.8% (active). Take `CCOc1cc(-c2cc(-c3ccc(NC(C)=O)cc3)nc(N)c2C#N)ccc1O`: the activation was 1.58%. As to `Cc1cc(NC(=O)CCN2CCN(Cc3ccccc3)CC2)ccc1Br`, the activation was 23.2% (active). With `CC(C)(C)NCC(O)COc1cccc2[nH]c(=O)[nH]c12` (configuration not stated), the activation was -0.01%.

`CC(=O)Nc1ccc(S(=O)(=O)N(C)c2ccc(OCC(=O)OCC(=O)N3CCCCC3)cc2)cc1`: the activation was 0.24%. To `C=CCN1C(=NC(=O)COc2ccccc2)SC2CS(=O)(=O)CC21` (configuration not stated) belongs 1.7%; to `O=C(C1CCCN1S(=O)(=O)c1ccc(Br)cc1)N1CCOCC1` (configuration not stated), -0.61%.

In the case of `Cc1nc(CN2CCN(C(=O)CCc3nnc(Cc4c[nH]c5ccccc45)o3)CC2)cs1`, the activation is -0.27%. The value for `Cc1cc(S(=O)(=O)c2cc3ccc(O)c(C)c3oc2=O)ccc1F` was 20.6% (active). As for `O=C(Nc1ccc(O)cc1)c1ccc(NC(=O)c2ccco2)cc1`, the activation was 1.38%. Regarding `COc1ccc(C2C=C(c3ccc(Br)cc3)Nc3nc(NS(C)(=O)=O)nn32)cc1` (configuration not stated), the activation was 20.5% (active).

For `CCc1ccc2c(c1)C1(NN=C(c3ccccc3)S1)C(=O)N2` (configuration not stated), the activation was -1.26%. Regarding `Cc1onc(-c2ccccc2)c1C(=O)NNC(=S)NC(=O)c1ccc(F)cc1`, the activation was 32.9% (active).

Take `COc1cccc2cc(S(=O)(=O)c3ccc(C)cc3)/c(=N/NS(=O)(=O)c3ccc(C)cc3)oc12`: the activation is -0.02%. `Cc1ccc2c(c1)N(CC(=O)N1CCC(C)CC1)C(=O)c1cccnc1O2`: the activation was 1.7%. Regarding `O=C(NCC1CCN(Cc2ccccc2Cl)CC1)Nc1cccc(Cl)c1`, the activation is 4.22%.

`Cc1ccc(S(=O)(=O)N(CC(=O)NN=C2CCN(C)CC2)c2ccc(F)cc2)cc1`: the activation is -1.6%. In the case of `Cc1csc2nc(O)c(C(=O)NCCN3CCOCC3)c(=O)n12`, the activation was 0.15%. The value for `COc1cc(OC)c(-n2c(C)cc(C=O)c2C)cc1Cl` was -0.29%.

`O=C(/C=C(O)/C=C/c1ccc(O)cc1)/C=C/c1ccc(O)cc1`: the activation is 99.9% (active). Turning to `Cc1cc(C)c(S(=O)(=O)N2C=CC(C(F)(F)F)=NCC2)c(C)c1`, the activation is 0.69%. For the molecule `CCCCCN(C(=O)CCC(=O)OCC(=O)NCc1ccc(OC)cc1)c1c(N)n(CCCC)c(=O)[nH]c1=O`, the activation is -0.95%. Turning to `Cc1ccc(CNC(=O)c2ccc3c(c2)S(=O)(=O)c2ccccc2C3=O)cc1`, the activation is -0.21%. To `CNC(=O)c1csc(Cc2c(Cl)sc3ccc(Cl)cc23)n1` belongs -2.05%. For `CC1=CC(C)(C)NC(=S)N1c1ccccc1`, the activation is -0.69%.

Regarding `CCOC(=O)CC1C(=O)NCCN1c1nc2c(C)cccn2c(=O)c1/C=C1\SC(=S)N(C(C)CC)C1=O` (configuration not stated), the activation was 23.3% (active). For the molecule `O=c1c2ccccc2nc2n1C(CSc1ccc(Cl)cc1)CN2` (configuration not stated), the activation was 25.6% (active). In the case of `Cc1nn(Cc2ccccc2)c(C)c1CNC(=O)c1ccc(F)c(S(=O)(=O)N2CCOCC2)c1`, the activation is 3.05%. `Cc1nn(C)cc1N1C(=O)c2cccc3c(N)ccc(c23)C1=O`: the activation was 70.2% (active). On to `CN(CCc1ccccc1)C(=O)c1cccc(NC(=O)Cc2ccc([N+](=O)[O-])cc2)c1`, for which the activation was 13.1%. As to `CC(C)Oc1c(Br)cc(Br)cc1/C=N/NC(N)=S`, the activation was -1.11%. To `CCCN(CC(=O)Nc1ccccc1OC)C(=O)CCC(=O)c1ccc(F)cc1` belongs -2.01%; to `CC(=O)Oc1ccccc1C(=O)Nc1ncc([N+](=O)[O-])s1`, 20% (active); to `Cc1ccccc1N1CC(C(=O)Nc2ccc(S(=O)(=O)N3CCCC3)cc2)CC1=O` (configuration not stated), 1.72%. Consider `CCc1ccc(C2N3CC4([N+](=O)[O-])CN2CC([N+](=O)[O-])(C3)C4(C)C)cc1` (configuration not stated), for which the activation was -1.26%. Turning to `C/C(=N\NS(=O)(=O)c1ccc(Cl)cc1)c1ccc(NC(=O)c2ccco2)cc1`, the activation was 24.5% (active). `COC(=O)Cc1ccc(NC(=S)NCc2ccc(Cl)cc2)cc1`: the activation is 7.5%. Turning to `Cn1c(=O)c(=O)n(C)c2cc(S(=O)(=O)CCC(=O)N3CCCCC3)ccc21`, the activation was -0.07%. Consider `COc1cc(C(=O)NC2CCN(C)CC2)ccc1Nc1ncc2c(n1)N(C1CCC(O)CC1)CCC(=O)N2C` (configuration not stated), for which the activation was 0.79%. As for `O=C(Nc1ccc(S(=O)(=O)Nc2ncccn2)cc1)C12CC3CC(CC(C3)C1)C2`, the activation is -0.32%.

For `CCOc1ccc(N(C(=O)c2snc(C(N)=O)c2N)C(C(=O)NCC2CCCO2)c2c[nH]c3ccccc23)cc1` (configuration not stated), the activation is 1.87%.

In the case of `Brc1ccc(C2=CC(c3ccco3)n3ncnc3N2)cc1` (configuration not stated), the activation is 16.4%. As for `COc1ccc(OCCCn2cccc2/C=C2/C(=N)N3OC(C)=CC3=NC2=O)cc1`, the activation was 1.35%. As to `CN(C)CCCN(C(=O)c1ccc(S(=O)(=O)N2CCCc3ccccc32)cc1)c1nc2ccc(F)cc2s1`, the activation was 15.5%.

As for `COc1ccc(CNC(=O)CCC(=O)Nc2nnc(C(C)C)s2)cc1`, the activation is -0.01%. For `C/C(=N/NS(=O)(=O)c1ccccc1)c1ccc(NC(=O)C(F)(F)F)cc1`, the activation is -0.88%.

Take `CC1CN(S(=O)(=O)c2ccc(C(=O)NN3CCN(C)CC3)cc2)CC(C)O1` (configuration not stated): the activation was 0.04%. With `COc1ccccc1CNS(=O)(=O)c1cc2c3c(c1)CCC(=O)N3CCC2`, the activation is 2.19%. To `Cc1c(Br)c([N+](=O)[O-])nn1CC(=O)Nc1sc2c(c1C(=O)OC(C)C)CCC(C)C2` (configuration not stated) belongs 0.81%; to `Cc1ccc2c(c1)N(CC(=O)N1CCCc3ccccc31)C(=O)C(C)O2` (configuration not stated), -1.51%. Turning to `COc1ccc(CCC(=O)c2ccc(OC)cc2)cc1`, the activation was -2.31%. To `O=C(COc1ccc(Cl)cc1)NC(=S)Nc1ccccc1N1CCOCC1` belongs -0.94%; to `Cc1ccc(-c2cc(C(=O)NN)n[nH]2)o1`, -1.85%; to `Cc1nc(C(=O)NCc2ccccc2)sc1C1(C)CC(c2cccnc2)=NO1` (configuration not stated), 21.7% (active). For the molecule `CC1(C)C2CC[C@]3(C)C(CC=C4[C@@H]5C[C@@](C)(CO)CC[C@]5(C(=O)O)CC[C@]43C)[C@@]2(C)CC[C@@H]1O` (some centres not stated), the activation is 0.42%. Turning to `Cc1nc(C(=O)Nc2ccc(Cl)cc2)sc1C1(C)CC(c2ccccc2)=NO1` (configuration not stated), the activation is 0.47%. For the molecule `O=C(/C=C/c1ccc2c(c1)OCCO2)c1ccc(O)cc1`, the activation was 1.57%. In the case of `c1ccc(-c2cc3c(NCC4COc5ccccc5O4)ncnc3s2)cc1` (configuration not stated), the activation was -2.32%. As for `O=C1/C(=C\c2ccsc2)NC(=S)N1c1ccccc1`, the activation is 0.14%. The value for `CCOc1ccc(/C=C(/NC(=O)c2ccccc2)C(=O)NCCC(=O)O)cc1` was 0.74%. With `CCOc1ccc(C2=CC(c3ccccc3)n3ncnc3N2)cc1` (configuration not stated), the activation is -2.25%. Regarding `O=C(CCNC(=O)c1ccccc1)Nc1nc2ccccc2s1`, the activation is 2.26%.

For `O=C(O)/C=C/c1ccc(OCCCF)cc1`, the activation was 0.01%. The value for `Cc1ccc(S(=O)(=O)N(C)C)cc1NC(=O)C1Cc2ccccc2CN1C(=O)c1ccco1` (configuration not stated) was -0.61%; that for `COc1cccc(CNCCc2c[nH]c3ccccc23)c1OCc1ccccc1F` was 23.9% (active); that for `COc1ccc(N2C(=O)c3cccc4cccc(c34)C2=O)nn1` was -0.24%.

For `Cc1ccc(O)c(NC(=S)NC(=O)COc2ccc(Br)cc2)c1`, the activation is 51.9% (active). The value for `O=C(NCc1ccccc1Cl)C1CCN(c2ncnc3c2nc2n3CCCCC2)CC1` was 0.32%. On to `COC(=O)CN(c1nc(C)c(Cl)c(OC)n1)S(=O)(=O)c1ccc(C)cc1`, for which the activation was -1.64%. As for `CC1=CC(=C(C#N)c2nc3ccccc3s2)C=C(C)N1c1ccc(F)cc1F`, the activation was 0.27%. Take `CC(C)[C@H](NC(=O)N1CCn2c1nc1ccccc12)C(=O)NCc1ccc2c(c1)OCO2`: the activation is -1.49%.

For `O=C(Cc1c(F)cccc1Cl)Nc1ncc([N+](=O)[O-])s1`, the activation was 8.99%.

On to `Cc1nc(-c2ccc(Cl)cc2)sc1C1(C)CC(c2ccccc2F)=NO1` (configuration not stated), for which the activation is -0.58%. Turning to `C[C@@H]1O[C@@H](OC[C@H]2O[C@@H](Oc3c(-c4ccc(O)cc4)oc4cc(O)cc(O)c4c3=O)[C@H](O)[C@@H](O)[C@@H]2O)[C@H](O)[C@H](O)[C@H]1O`, the activation is -0.01%. To `COc1ccc(NS(=O)(=O)c2ccc(NC(=S)NC(=O)CC(C)C)cc2)cc1` belongs 22.5% (active); to `CCC(C(=O)Nc1ccc(C(C)C)cc1)c1ccccc1` (configuration not stated), 41.5% (active); to `COc1ccc(S(=O)(=O)NCCc2c[nH]c3ccccc23)cc1OC`, 4.77%.
